# High-throughput results (PubChem)
# The list is not random: actives were taken first. Their share in the collection is about 2.6%.
# Cruzain inh noDet – qHTS Assay for Promiscuous and Specific Inhibitors of Cruzain (without detergent); 200,000 compounds, 2.3% hits; purified cruzain, Z-FR-AMC fluorescence, no detergent; Potency, µM, inactives show max response, negative = inhibition, actives largely listed as inhibitors;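 note: plate controls were enzyme without inhibitor for no effect and buffer without enzyme for full effect; nearly all actives have a fitted effect of over 40% in size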
# Target sequence (P25779 123-467 limits assumed): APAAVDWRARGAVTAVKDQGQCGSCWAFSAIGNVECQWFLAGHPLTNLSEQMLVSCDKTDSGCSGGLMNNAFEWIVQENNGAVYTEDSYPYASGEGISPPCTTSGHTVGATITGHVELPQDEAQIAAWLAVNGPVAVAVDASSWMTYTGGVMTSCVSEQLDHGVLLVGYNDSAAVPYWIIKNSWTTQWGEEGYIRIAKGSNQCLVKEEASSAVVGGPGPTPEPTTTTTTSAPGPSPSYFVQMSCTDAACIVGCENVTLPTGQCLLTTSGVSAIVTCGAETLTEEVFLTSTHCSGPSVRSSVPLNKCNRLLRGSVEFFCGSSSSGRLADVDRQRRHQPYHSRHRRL
#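 Detergent-free condition (0.00005% Triton X-100) in acetate buffer pH 5.5 with DTT. 1.5 nM enzyme and compound were pre-mixed 15 min, then 2 uM Z-FR-AMC substrate added; reaction progress from fluorescence change between first and third reads (60 s).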
# Cruzain inh Det – qHTS Assay for Promiscuous and Specific Inhibitors of Cruzain (with detergent); Cruzipain (Trypanosoma cruzi), P25779; purified cruzain, Z-FR-AMC fluorescence, 0.01% Triton; Potency, µM, without a hit: max response, negative = inhibition, hits mostly inhibitors; 200,000 compounds, 0.43% hits;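 note: plate controls were neutral wells for no effect and buffer without enzyme for full effect; nearly all actives have a fitted effect of over 40% in size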
#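 Read-out: AMC fluorescence (360 nm excitation, 450 nm emission), four reads over 2 min, first-to-third difference used. Conditions: cruzain 1.5 nM, Z-FR-AMC 2 uM, pH 5.5 acetate, 5 mM DTT, 0.01% Triton X-100.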
# * = called active by the depositor; ? = inconclusive; ! = not confirmed by another sample. Calls come from the whole dose curve; as a rule, active = well fitted curve in the direction sought with a large enough effect; inconclusive = small, poorly fitted or top-dose-only effect, or another doubt; inactive = no such curve, though single readings can be large; an effect the other way counts as inactive or inconclusive. Potency is the fitted concentration of half-maximal effect.
SMILES,Cruzain inh noDet,Cruzain inh Det
CCn1c(=O)c2cc(C(=O)NCCc3cc(OC)ccc3OC)sc2c2ccccc21,-1%,1%
Cc1ccccc1Nc1sc(C(=O)c2ccc(F)cc2)c(N)c1C(=O)NCCc1ccccc1,?,-4%
CCOc1ccccc1NC(=O)CC(c1ccc(F)cc1)N1Cc2ccccc2C1=O (stereo not drawn),-2%,-1%
Cc1ccc(C2CC(=O)N3CN(Cc4ccco4)CSC3=C2C#N)cc1 (stereo not drawn),-5%,-3%
CCOC(=O)c1[nH]c(C)c(CCC(=O)Nc2ccc(C(C)=O)cc2)c1C,-8%,2%
Cc1ccccc1C(=O)N1c2ncnn2C2(CCCCC2)[C@@H]2CCCC[C@@H]21,-6%,-2%
COc1ccc(NC(=O)[C@@H]2[C@@H]3C(=O)N(C4CCCCC4)C(=O)[C@@H]3C3c4ccccc4C=CN32)cc1 (stereo partly drawn),16µM*,-2%
CNC(=S)N=Nc1c(O)[nH]c2ccc(C(C)C)cc12,-1%,-8%
Nc1ccc(C(=O)N2CCCC2)cc1,4%,-1%
Cc1ccc(OCC(=O)NC(=S)Nc2ccc(Br)c(C)n2)cc1,16µM*,4%
O=S(=O)(c1ccc(-c2csc(Nc3ccc(Br)cc3)n2)cc1)N1CCCC1,32µM*,-2%
COc1cc(Cl)c(C)cc1NC(=O)CN1c2ccccc2S(=O)(=O)c2ccccc21,25µM*,-6%
CC(C)C[C@@H](CC(=O)N[C@H](CC(=O)N[C@@H]1CCNC[C@H]1C(=O)N[C@H](CC(=O)N[C@@H](CCC(=O)O)CC(=O)O)Cc1ccccc1)C(C)C)NC(=O)[C@@H]1CCCC[C@H]1N,10%,6%
CN(C)S(=O)(=O)N(CC(=O)NCCSCc1cccc(Cl)c1)c1ccccc1,11%,-7%
Cc1ccccc1CCNC(=O)c1ccc2c(c1)c(C)c(C)n2Cc1ccccc1,20µM*,3%
CCCN(CCC)C(=O)Cn1c(=O)n(CCCCCC(=O)NCc2ccc3c(c2)OCO3)c(=O)c2sccc21,5%,-1%
CCCOc1ccc(/C=N/Nc2ccccc2[N+](=O)[O-])c(O)c1,10µM*,-6%
Cc1ccc(Cl)cc1NC(=O)Cn1nnc2sc3c(c2c1=O)CCC(C(C)(C)C)C3 (stereo not drawn),25µM*,-4%
CC(C)=CCSc1nnc([C@@H](N)Cc2c[nH]c3ccccc23)o1,1%,-9%
CCC(C(=O)NC1CCCC1)N(C(=O)Cn1nnc(-c2ccc(C)o2)n1)c1cnc2ccccc2c1 (stereo not drawn),?,1%
COc1ccc(NC(=O)CCC(=O)OC(C(=O)c2ccccc2)c2ccccc2)cc1 (stereo not drawn),-8%,-12%
COc1ccc(N=C2C(=Nc3ccc(OC)cc3)N(c3ccccc3)C(=S)N2C(=O)c2ccc(Cl)cc2)cc1,4µM*,-3%
CC(C)Oc1cc(O)c2c(c1)OCC=C2CCC(=O)O,-6%,1%
CCOC(=O)c1cc2c(=O)n3ccccc3nc2n(CCCOC)c1=NC(C)=O,?,32µM*
CCc1ccc2occ(CC(=O)Nc3sc4c(c3C(=O)NCCOC)CCCC4)c2c1,-4%,-4%
SMILES,Cruzain inh noDet,Cruzain inh Det
COc1ccccc1CNc1nc(-c2ccoc2)nc2ccccc12,25µM*,-4%
CCOC(=O)c1ccc(NC(=O)c2ccc3c(c2)NC(=O)c2ccccc2S3)cc1,6%,-1%
Cc1ccc(NC(=O)Nc2nnc(Cc3ccc([N+](=O)[O-])cc3)s2)cc1,-19%,0%
CCCCn1cnc2c(SC)ncnc21,-5%,3%
N#Cc1cc2c(=O)n3ccccc3nc2n(CCN2CCOCC2)c1=O,9%,-5%
COc1ccc(NC(=O)COC(=O)/C=C/C(=O)OCC(=O)Nc2ccc(OC)c(Cl)c2)cc1Cl,25µM*,-20%
CCOC(=O)C(NC(=O)N1CCCCC1)(c1ccccc1)C(F)(F)F (stereo not drawn),4%,-4%
CCCc1[nH]nc2c1C(c1cc(OC)cc(OC)c1)C(C#N)=C(N)O2 (stereo not drawn),-3%,-4%
O=C(NC(Cc1ccccc1)C(=O)Oc1ccc2c(C(F)(F)F)cc(=O)oc2c1)OCc1ccccc1 (stereo not drawn),?,11µM*
COc1ccc(-c2cn3c(n2)sc2cc(C(=O)NC(C)C45CC6CC(CC(C6)C4)C5)ccc23)cc1 (stereo not drawn),13%,-4%
CCOC(=O)Nc1cc(C)ccc1OC,-12%,8%
CC1CCC/C(=N\NC(=S)Nc2ccccc2)C1 (stereo not drawn),-7%,14µM*
CC(C)Cn1cc(C(=O)N2CCN(c3cccc(Cl)c3)CC2)c2c3ccccc3n(C)c2c1=O,11%,-12%
CC(=O)c1ccc(NC(=O)C2CCN(S(=O)(=O)c3ccc4[nH]c5c(c4c3)CCCCC5)CC2)cc1,-16%,-2%
Cc1cccc(N(C)S(=O)(=O)c2nnc(NC(=O)c3cccs3)s2)c1,0%,-1%
COc1ccc(CCNC(=O)c2cc3c(=O)n(C)c4cc(Cl)ccc4c3s2)cc1OC,-16%,-1%
Brc1ccc(-c2ccc(/C=N/Nc3nncc(-c4ccccc4)n3)o2)cc1,-6%,5%
Cc1ccccc1OCC(=O)Nc1ccc2nc(SCC(=O)N3CCCC3)sc2c1,13%,-6%
